Our source for the inhibition values is ChEMBL document CHEMBL1961873, “Compounds: GSK PKIS; Assays: Nanosyn kinase panel” (2012).

In experiment [1] the target is 5'-AMP-activated protein kinase catalytic subunit alpha-2 (Homo sapiens) (UniProt P54646). As to conditions: at 1 µM.
Experiment [2] has as its target T1, NUAK family SNF1-like kinase 1 (Homo sapiens) (UniProt O60285).
T1 sequence (whole entry): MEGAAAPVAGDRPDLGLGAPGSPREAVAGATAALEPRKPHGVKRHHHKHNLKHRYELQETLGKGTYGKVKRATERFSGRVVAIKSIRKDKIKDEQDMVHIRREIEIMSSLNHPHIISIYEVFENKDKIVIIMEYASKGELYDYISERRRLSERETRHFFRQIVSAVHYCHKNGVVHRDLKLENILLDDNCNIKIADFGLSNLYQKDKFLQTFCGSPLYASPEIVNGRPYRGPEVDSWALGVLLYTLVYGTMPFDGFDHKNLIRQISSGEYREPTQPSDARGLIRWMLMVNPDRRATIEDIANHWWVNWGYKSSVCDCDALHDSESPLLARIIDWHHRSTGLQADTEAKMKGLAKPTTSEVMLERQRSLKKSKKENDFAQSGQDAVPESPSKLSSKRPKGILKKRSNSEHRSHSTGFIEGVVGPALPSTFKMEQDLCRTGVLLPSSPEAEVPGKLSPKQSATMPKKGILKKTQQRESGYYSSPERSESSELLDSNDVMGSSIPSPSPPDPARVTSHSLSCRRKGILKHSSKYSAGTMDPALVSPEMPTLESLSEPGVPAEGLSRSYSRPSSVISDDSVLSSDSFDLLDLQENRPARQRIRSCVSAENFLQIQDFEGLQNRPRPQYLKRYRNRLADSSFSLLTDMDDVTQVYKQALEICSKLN
The conditions noted are these: at 0.1 µM.

For experiment [3], the target named is T1, NUAK family SNF1-like kinase 1 (Homo sapiens). As to conditions: at 1 µM.
Experiment [4] concerns the target T2, Serine/threonine-protein kinase BRSK1 (Homo sapiens) (UniProt Q8TDC3).
T2 sequence (whole entry): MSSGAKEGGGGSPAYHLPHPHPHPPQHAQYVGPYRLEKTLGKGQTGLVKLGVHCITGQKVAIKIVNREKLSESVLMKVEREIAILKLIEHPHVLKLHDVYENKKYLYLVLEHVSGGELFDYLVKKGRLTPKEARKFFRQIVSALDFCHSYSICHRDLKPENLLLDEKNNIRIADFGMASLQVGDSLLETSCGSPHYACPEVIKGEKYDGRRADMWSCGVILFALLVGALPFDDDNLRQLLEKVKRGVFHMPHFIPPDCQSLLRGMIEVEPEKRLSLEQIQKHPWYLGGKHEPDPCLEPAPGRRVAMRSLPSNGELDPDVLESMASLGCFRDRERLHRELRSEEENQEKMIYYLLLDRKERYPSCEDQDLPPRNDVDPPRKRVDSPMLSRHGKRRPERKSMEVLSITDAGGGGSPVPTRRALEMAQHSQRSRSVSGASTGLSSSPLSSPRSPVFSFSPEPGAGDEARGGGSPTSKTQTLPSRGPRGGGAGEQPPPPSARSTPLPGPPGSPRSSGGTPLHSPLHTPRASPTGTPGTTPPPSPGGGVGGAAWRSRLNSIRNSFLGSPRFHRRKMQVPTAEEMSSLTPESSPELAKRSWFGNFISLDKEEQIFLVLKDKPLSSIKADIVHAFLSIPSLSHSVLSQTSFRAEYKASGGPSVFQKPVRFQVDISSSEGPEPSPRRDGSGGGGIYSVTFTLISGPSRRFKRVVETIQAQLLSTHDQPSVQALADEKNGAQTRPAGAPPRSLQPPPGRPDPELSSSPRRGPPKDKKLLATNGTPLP
As to conditions: at 0.1 µM.

The target in experiment [5] is T2, Serine/threonine-protein kinase BRSK1 (Homo sapiens). As to conditions: at 1 µM.
Experiment [6] concerns the target T3, Serine/threonine-protein kinase BRSK2 (Homo sapiens) (UniProt Q8IWQ3).
T3 sequence (whole entry): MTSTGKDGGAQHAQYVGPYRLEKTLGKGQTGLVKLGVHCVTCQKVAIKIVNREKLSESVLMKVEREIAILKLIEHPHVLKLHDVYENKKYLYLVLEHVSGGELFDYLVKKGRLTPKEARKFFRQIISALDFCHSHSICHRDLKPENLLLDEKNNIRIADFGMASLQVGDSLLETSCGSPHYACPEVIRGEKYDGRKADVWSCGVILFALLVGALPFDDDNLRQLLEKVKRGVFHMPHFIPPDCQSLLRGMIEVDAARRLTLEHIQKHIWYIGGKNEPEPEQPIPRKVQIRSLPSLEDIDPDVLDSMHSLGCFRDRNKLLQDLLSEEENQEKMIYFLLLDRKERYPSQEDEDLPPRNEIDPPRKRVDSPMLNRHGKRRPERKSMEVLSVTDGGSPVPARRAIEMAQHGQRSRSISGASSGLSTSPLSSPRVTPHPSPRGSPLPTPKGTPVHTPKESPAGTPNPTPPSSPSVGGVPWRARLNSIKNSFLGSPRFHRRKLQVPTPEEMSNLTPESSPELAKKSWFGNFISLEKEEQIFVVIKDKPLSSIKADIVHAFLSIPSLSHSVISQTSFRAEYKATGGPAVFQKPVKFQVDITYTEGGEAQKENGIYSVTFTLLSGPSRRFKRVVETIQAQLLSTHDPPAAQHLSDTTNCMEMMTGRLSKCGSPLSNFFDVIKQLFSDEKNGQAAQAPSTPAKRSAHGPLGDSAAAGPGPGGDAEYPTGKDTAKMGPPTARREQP
The conditions noted are these: at 0.1 µM.

The target in experiment [7] is T3, Serine/threonine-protein kinase BRSK2 (Homo sapiens). The conditions noted are these: at 1 µM.
Experiment [8] addresses Calcium/calmodulin-dependent protein kinase type 1D (Homo sapiens) (UniProt Q8IU85). As to conditions: at 0.1 µM.
For experiment [9] the target is unchanged. As to conditions: at 1 µM.
In experiment [10] the target is Calcium/calmodulin-dependent protein kinase type II subunit alpha (Homo sapiens) (UniProt Q9UQM7). The conditions noted are these: at 0.1 µM.
Sequence of Calcium/calmodulin-dependent protein kinase type II subunit alpha (Homo sapiens) (Q9UQM7 whole entry): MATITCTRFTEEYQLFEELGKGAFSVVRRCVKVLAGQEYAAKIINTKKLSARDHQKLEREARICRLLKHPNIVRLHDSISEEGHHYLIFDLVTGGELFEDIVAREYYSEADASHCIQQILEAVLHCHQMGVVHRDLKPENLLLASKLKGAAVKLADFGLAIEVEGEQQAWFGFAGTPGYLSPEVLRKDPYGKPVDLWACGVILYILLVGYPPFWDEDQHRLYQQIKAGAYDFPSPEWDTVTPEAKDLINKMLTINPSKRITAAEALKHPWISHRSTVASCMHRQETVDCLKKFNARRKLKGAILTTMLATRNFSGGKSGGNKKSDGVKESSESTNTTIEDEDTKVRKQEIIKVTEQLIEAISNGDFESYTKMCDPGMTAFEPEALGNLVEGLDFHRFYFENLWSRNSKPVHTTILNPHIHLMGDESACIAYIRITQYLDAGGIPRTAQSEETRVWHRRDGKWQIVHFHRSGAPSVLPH
The target is the same in experiment [11]. The conditions noted are these: at 1 µM.
Experiment [12] concerns the target Calcium/calmodulin-dependent protein kinase type II subunit delta (Homo sapiens) (UniProt Q13557). The conditions noted are these: at 0.1 µM.
For experiment [13] the target is unchanged. The conditions noted are these: at 1 µM.
Experiment [14] deals with T4, Calcium/calmodulin-dependent protein kinase type IV (Homo sapiens) (UniProt Q16566).
T4 sequence (whole entry): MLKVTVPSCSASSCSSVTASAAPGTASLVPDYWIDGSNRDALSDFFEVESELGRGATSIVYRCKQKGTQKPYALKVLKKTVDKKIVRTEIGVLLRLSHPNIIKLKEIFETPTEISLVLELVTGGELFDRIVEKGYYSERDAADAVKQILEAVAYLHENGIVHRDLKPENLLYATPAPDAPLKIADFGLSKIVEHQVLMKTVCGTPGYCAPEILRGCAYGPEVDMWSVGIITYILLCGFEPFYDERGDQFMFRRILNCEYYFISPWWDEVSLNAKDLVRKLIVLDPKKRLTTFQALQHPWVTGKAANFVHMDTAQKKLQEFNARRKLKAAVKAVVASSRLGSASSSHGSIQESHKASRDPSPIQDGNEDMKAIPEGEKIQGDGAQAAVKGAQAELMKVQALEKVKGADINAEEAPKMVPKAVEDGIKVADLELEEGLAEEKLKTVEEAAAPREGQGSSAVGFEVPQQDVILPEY
As to conditions: at 0.1 µM.

Experiment [15] concerns the target T4, Calcium/calmodulin-dependent protein kinase type IV (Homo sapiens). As to conditions: at 1 µM.
Experiment [16] addresses T5, Serine/threonine-protein kinase Chk1 (Homo sapiens) (UniProt O14757).
T5 sequence (whole entry): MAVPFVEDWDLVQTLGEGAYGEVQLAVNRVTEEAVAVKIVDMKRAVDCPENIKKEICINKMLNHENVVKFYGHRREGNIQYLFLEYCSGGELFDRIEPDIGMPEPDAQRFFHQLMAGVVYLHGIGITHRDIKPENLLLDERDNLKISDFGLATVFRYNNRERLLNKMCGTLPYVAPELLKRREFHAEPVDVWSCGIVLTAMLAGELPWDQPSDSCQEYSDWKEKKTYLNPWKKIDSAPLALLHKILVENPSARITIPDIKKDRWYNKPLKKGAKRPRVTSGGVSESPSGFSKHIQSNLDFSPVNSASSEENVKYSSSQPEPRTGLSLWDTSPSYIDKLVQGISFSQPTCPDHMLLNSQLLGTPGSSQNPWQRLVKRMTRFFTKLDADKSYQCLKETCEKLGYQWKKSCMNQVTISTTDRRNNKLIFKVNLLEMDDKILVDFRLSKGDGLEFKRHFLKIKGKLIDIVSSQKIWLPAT
As to conditions: at 0.1 µM.

The target in experiment [17] is T5, Serine/threonine-protein kinase Chk1 (Homo sapiens). As to conditions: at 1 µM.
The target of experiment [18] is Serine/threonine-protein kinase Chk2 (Homo sapiens) (UniProt O96017). As to conditions: at 0.1 µM.
Sequence of Serine/threonine-protein kinase Chk2 (Homo sapiens) (O96017 whole entry): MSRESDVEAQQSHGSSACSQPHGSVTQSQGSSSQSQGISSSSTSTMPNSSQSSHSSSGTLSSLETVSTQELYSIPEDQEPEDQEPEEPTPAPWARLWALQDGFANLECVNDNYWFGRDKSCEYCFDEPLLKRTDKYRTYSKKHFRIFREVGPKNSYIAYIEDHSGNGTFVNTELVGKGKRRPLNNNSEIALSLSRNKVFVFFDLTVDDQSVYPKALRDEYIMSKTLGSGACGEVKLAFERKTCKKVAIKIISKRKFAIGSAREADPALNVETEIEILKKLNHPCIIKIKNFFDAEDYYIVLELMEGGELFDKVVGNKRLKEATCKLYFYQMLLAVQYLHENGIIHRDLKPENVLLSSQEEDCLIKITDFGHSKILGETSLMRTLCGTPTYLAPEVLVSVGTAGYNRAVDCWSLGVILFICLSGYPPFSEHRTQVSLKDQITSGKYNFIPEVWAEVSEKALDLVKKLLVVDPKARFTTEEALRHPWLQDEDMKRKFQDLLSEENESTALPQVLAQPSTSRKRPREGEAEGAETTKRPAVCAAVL
The target is the same in experiment [19]. As to conditions: at 1 µM.
For experiment [20], the target named is Death-associated protein kinase 1 (Homo sapiens) (UniProt P53355). As to conditions: at 0.1 µM.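 Also: reported figure is the mean inhibition of DAPK1.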
Sequence of Death-associated protein kinase 1 (Homo sapiens) (P53355 whole entry, looked up): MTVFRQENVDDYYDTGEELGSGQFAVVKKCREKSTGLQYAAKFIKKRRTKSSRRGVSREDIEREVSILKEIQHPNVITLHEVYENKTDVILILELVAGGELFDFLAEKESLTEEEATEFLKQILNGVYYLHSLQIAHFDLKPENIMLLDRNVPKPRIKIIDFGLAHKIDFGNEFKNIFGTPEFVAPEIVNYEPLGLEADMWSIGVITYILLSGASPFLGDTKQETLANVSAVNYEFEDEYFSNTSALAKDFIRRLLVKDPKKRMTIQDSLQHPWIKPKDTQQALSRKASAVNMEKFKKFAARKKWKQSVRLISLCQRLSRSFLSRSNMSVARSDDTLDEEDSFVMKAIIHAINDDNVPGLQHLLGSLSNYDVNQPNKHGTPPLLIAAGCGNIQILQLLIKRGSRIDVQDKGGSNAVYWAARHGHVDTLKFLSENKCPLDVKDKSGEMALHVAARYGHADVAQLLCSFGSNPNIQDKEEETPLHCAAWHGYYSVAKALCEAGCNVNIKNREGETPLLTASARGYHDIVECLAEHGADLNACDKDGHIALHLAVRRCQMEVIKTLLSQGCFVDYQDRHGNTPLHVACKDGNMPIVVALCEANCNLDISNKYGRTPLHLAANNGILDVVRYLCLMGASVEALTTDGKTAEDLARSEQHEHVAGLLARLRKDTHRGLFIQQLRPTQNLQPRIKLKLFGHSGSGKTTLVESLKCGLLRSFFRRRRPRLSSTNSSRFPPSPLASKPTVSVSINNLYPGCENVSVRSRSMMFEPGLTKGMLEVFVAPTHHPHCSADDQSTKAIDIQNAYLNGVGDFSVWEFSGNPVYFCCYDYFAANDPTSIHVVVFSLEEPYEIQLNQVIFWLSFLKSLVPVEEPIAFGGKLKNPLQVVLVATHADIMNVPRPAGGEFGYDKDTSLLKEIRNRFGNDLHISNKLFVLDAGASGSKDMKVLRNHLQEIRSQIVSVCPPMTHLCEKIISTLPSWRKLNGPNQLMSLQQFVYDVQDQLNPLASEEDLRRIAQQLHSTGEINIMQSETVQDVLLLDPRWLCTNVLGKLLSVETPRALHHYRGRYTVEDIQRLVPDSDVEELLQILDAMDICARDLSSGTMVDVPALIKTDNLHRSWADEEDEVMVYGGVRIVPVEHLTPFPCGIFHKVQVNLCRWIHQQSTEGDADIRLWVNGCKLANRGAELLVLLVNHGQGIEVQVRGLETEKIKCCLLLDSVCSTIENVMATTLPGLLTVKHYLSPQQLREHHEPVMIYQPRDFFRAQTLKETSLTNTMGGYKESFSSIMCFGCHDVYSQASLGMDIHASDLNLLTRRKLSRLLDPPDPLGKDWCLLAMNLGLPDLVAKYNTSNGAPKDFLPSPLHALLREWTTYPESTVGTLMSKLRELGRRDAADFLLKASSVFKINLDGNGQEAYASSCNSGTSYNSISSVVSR

Structures are written as SMILES.

Sequence of Calcium/calmodulin-dependent protein kinase type 1D (Homo sapiens) (Q8IU85 whole entry, looked up): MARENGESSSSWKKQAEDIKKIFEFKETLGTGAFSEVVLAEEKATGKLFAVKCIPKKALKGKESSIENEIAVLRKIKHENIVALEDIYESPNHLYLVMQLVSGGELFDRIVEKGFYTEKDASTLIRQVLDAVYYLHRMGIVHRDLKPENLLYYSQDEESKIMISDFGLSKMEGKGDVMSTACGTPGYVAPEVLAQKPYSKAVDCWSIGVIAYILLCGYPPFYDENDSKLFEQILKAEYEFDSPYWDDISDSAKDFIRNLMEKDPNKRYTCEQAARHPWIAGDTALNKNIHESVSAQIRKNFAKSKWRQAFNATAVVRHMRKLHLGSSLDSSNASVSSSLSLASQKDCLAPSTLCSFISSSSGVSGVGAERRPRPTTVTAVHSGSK
Sequence of Calcium/calmodulin-dependent protein kinase type II subunit delta (Homo sapiens) (Q13557 whole entry): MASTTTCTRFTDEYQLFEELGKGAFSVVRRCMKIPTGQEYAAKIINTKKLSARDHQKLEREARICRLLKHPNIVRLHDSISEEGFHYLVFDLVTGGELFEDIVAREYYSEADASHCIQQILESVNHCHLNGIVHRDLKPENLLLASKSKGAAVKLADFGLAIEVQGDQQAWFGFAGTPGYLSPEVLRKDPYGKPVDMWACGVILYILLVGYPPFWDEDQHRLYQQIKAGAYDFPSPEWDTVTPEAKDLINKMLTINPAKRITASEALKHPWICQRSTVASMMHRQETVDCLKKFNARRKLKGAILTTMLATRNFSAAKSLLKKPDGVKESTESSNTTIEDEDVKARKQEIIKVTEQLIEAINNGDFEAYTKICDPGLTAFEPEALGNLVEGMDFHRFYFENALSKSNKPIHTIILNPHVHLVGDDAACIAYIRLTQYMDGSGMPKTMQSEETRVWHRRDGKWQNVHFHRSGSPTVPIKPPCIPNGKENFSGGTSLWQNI
Sequence of 5'-AMP-activated protein kinase catalytic subunit alpha-2 (Homo sapiens) (P54646 whole entry, looked up): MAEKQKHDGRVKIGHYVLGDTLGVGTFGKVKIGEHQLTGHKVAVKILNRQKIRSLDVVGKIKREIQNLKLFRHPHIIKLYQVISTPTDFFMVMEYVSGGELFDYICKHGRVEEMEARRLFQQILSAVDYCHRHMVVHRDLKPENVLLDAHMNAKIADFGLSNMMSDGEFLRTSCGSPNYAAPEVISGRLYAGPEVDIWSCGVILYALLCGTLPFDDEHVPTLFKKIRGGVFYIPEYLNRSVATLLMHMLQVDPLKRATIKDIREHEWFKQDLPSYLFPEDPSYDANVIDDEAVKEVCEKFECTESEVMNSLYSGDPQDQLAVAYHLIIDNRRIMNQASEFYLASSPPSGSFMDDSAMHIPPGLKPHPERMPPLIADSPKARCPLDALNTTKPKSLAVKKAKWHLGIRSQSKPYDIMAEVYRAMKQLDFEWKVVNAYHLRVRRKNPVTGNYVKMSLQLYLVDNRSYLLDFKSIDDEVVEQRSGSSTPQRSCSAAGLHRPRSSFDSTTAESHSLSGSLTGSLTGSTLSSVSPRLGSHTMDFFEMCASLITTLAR

On to `CCc1cccc(CC)c1/C=C/c1cncc(C(=O)NC)c1`, for which the inhibition (as a rule, the drop in the measured response relative to a control, in per cent) in experiment [1] is 2.36%; in experiment [2] it was 1.6%; in experiment [3], 6.57%; in [4], 1.79%; in experiment [5], 0.96%; in experiment [6], 0.46%. For the same compound, the inhibition was 0.3% in experiment [7]; 0.62% in [8]; 1.99% in experiment [9]; 3.18% in [10]; 3.51% in experiment [11]; 2.92% in experiment [12]. Moreover, the inhibition amounted to 2.2% in experiment [13]; 1.05% in experiment [14]; 13.9% in [15]; 3.68% in experiment [16]; 2.13% in experiment [17]; 1.58% in [18]. Besides, the inhibition in experiment [19] stood at 1.85%; in [20], 2.61%.

In the case of `Cc1nnc(-c2ccc(C)c(-c3ccc(C(=O)NCc4ccc(Cl)cc4)cc3)c2)o1`, the inhibition was 3.56% in experiment [1]; 1% in experiment [2]; 4.79% in [3]; -2.13% in experiment [4]; -2.87% in [5]; 1.17% in experiment [6]. In addition, the inhibition was 2.51% in experiment [7]; -1.49% in experiment [8]; 0.04% in experiment [9]; 2.6% in [10]; 3.22% in experiment [11]; 2.75% in experiment [12]. Moreover, the inhibition in [13] worked out at 2.68%; in [14], 0.34%; in experiment [15] it was 0.46%; in experiment [16], 1.36%; in experiment [17] it was 2.22%; in [18], 1.43%. Besides, the values for the inhibition in [19] and in experiment [20] were 1.86% and 2.85%, respectively.

`Fc1ccc(-c2c(-c3ccncc3)nc3n2CCS3)cc1`: the inhibition was 4.29% in experiment [1]; -0.3% in experiment [2]; 1.86% in experiment [3]; -0.79% in experiment [4]; 0.97% in experiment [5]; 0.47% in [6]. Also, the inhibition was 3.65% in experiment [7]; 2.44% in experiment [8]; -0.09% in [9]; 0.37% in experiment [10]; 0.88% in experiment [11]; 1.78% in experiment [12]. The inhibition in experiment [13] is 2.01%; in [14], 1.18%; in experiment [15], -0.25%; in experiment [16], 0.42%; in experiment [17] it was 2.88%; in experiment [18] it was 1.49%. The inhibition was 0.52% in experiment [19] and -0.64% in experiment [20].
